Data reported in PubChem BioAssay (NCATS).
Results filed as inconclusive are left out. Calls of active or inactive are those of the source. Unless noted, calls come from the whole dose curve; as a rule, active = well fitted curve in the direction sought with a large enough effect; inconclusive = small, poorly fitted or top-dose-only effect, or another doubt; inactive = no such curve, though single readings can be large; an effect the other way counts as inactive or inconclusive.

How the values were obtained:
[1] = qHTS to identify inhibitors of the type 1 interferon - major histocompatibility complex class I in skeletal muscle: primary screen against the NCATS Pharmaceutical Collection (AID 1347407); conditions: human skeletal muscle cells, IFN-b-induced MHC-I HiBiT luminescence, 24 h; series mostly up to 45.9 µM;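 note: luminescence of HiBiT knocked into endogenous HLA-B as interferon-induced MHC class I level; % is set by controls: 0 for no effect and ±100 for the full control effect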
In short: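 Compounds […] were added to CRISPR-engineered HLA-B-HiBiT C25cl48 human myoblasts with 4.0 ng/ml IFN-beta. After 24 hrs at 37 C, cells were lysed and HiBiT luminescence measured.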

[2] = target: Protein phosphatase 1D (Homo sapiens) (UniProt O15297); experiment: RapidFire Mass Spectrometry qHTS Assay for Modulators of WT P53-Induced Phosphatase 1 (WIP1) (AID 1347424); conditions: WIP1 dephosphorylation of phosphopeptide, RapidFire MS; series mostly up to 63 µM;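 note: plate controls were DMSO wells for no effect and GSK830371 inhibitor control at 10 µM for full effect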
In short: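 RapidFire MS readout of dephosphorylated VEPPL-S-QETFS product, with 1 uM isotope-labelled peptide standard. Reaction: 10 nM WIP1, 2 uM phosphopeptide substrate, 5 min, room temperature, after 1 h compound preincubation; stopped with 0.5% formic acid.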

[3] = target: Protein phosphatase 1D (Homo sapiens) (UniProt O15297); experiment: Rhodamine-PBP qHTS Assay for Modulators of WT P53-Induced Phosphatase 1 (WIP1) (AID 1347425); conditions: recombinant WIP1, Rhodamine-PBP phosphate fluorescence, real-time; series mostly up to 57.5 µM; note: % of control where 0% means no effect
In short: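 WIP1 (5 nM final) was preincubated with compound for 1 hour at room temperature. It then dephosphorylated 10 uM VEPPL-pS-QETFS peptide in Tris-HCl pH 7.5 with 30 mM MgCl2. Released Pi was detected by 10 uM Rh-PBP fluorescence (ex 525/em 598 nm) read at 1-min intervals for 11 min, as delta f1 - f0.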

[4] = Primary qHTS for inhibitors of La Crosse Virus (LACV) - induced cell death in SH-SY5Y cells (AID 1508616); conditions: SH-SY5Y LACV cytopathicity rescue, ATP luminescence, 6 d; series mostly up to 4.29 µM;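 note: top concentration of the series differs between compounds; 0% = infected DMSO wells and 100% = uninfected DMSO wells; higher means more rescue of cells from virus-induced death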
In short: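 Cytopathicity rescue screen: compounds pinned onto SH-SY5Y cells, which are then infected with LACV (MOI 0.01) and held 6 days at 37C. Percent activity is scaled between infected DMSO control and uninfected DMSO control.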

[5] = target: Calcium and integrin-binding protein 1 (Homo sapiens) (UniProt Q99828); experiment: Primary qHTS for Identification of Calcium Integrin Binding Protein 1 (CIB1) Competitor (AID 1508620); conditions: CIB1-GST / FITC-alphaIIb peptide fluorescence polarization; series mostly up to 114 µM;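 note: GST tagged CIB1 binding a fluorescein labelled alphaIIb integrin peptide tracer; top concentration of the series differs between compounds; % is set by controls: 0 for no effect and ±100 for the full control effect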
In short: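 Fluorescence polarization competition: GST-tagged CIB1 (1 uM final) preincubated with compound 15 min at room temperature, then FITC-labelled alphaIIb peptide (100 nM final) added. After 15 min at room temperature, polarization read at Ex 480/Em 540.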

[6] = A High-Content qHTS Against Drug Library for the Identification of Small Molecules that Inhibit DYT1 Early Onset Primary Dystonia-Associated Cell Pathology (AID 1645839; calls by dose curve); conditions: HEK293 Flp-In EGFP-delE TorsinA, punctate imaging, 48 h; series mostly up to 46.1 µM
In short: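 Cells were seeded and left for 24 h, then dosed with compound alongside tetracycline induction of mutant EGFP-TorsinA. They were incubated for 48 h, fixed in 4% paraformaldehyde, permeabilized and imaged for mislocalization (%pathology) and cell count.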

[7] = target: Cytochrome P450 2D6 (Homo sapiens) (UniProt P10635); experiment: Cytochrome P450 family 2 subfamily D member 6 (CYP2D6) small molecule antagonists: luciferase biochemical (cell-free) qHTS assay (AID 1645840; active = well fitted curve in the direction sought with a large enough effect in the repeat runs; an effect the other way counts as inactive or inconclusive; note: nearly all actives have a fitted effect of over 55% in size; note: potency is the fitted concentration of half-maximal effect; for activity change, negative = inhibition: % is set by controls: 0 for no effect and ±100 for the full control effect); conditions: P450-Glo CYP2D6 enzyme, luciferin luminescence, 1 h; series mostly up to 57.4 µM
In short: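 P450-Glo CYP2D6 system: proluciferin substrate converted by enzyme to luciferin, read by luminescence proportional to activity. Enzyme-substrate mix with compound 10 min at room temperature, then NADPH regeneration 1 h before detection reagent.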

[8] = Primary qHTS for small molecule stabilizers of the endoplasmic reticulum resident proteome: Secreted ER Calcium Modulated Protein (SERCaMP) assay (AID 1508630); conditions: SH-SY5Y GLuc-SERCaMP (Gaussia luciferase released on ER calcium loss) secretion, thapsigargin, luminescence; series mostly up to 38.4 µM; note: % is set by controls: 0 for no effect and ±100 for the full control effect
In short: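 The SH-SY5Y reporter protocol was run at 3 concentrations up to 38.3 uM (primary) or 11 concentrations (follow-up): 16 h compound, 100 nM thapsigargin for 4 h, then extracellular luciferase luminescence.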

Sequence of Protein phosphatase 1D (Homo sapiens) (O15297 whole entry, looked up): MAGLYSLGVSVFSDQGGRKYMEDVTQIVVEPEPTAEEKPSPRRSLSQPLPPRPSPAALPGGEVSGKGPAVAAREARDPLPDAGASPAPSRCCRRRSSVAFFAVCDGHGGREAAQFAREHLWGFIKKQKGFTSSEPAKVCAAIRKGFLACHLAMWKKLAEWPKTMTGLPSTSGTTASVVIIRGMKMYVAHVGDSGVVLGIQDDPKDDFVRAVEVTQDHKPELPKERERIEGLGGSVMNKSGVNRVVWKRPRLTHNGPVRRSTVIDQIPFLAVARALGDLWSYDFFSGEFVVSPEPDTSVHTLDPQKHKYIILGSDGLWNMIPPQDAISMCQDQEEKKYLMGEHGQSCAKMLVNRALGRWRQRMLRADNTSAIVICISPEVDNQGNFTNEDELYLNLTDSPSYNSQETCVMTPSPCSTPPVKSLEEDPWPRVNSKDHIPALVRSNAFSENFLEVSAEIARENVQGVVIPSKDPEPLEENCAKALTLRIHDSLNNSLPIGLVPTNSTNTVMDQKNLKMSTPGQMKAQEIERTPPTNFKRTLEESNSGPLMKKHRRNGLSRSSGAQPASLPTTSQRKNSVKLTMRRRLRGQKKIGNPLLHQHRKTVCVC
Sequence of Cytochrome P450 2D6 (Homo sapiens) (P10635 whole entry, looked up): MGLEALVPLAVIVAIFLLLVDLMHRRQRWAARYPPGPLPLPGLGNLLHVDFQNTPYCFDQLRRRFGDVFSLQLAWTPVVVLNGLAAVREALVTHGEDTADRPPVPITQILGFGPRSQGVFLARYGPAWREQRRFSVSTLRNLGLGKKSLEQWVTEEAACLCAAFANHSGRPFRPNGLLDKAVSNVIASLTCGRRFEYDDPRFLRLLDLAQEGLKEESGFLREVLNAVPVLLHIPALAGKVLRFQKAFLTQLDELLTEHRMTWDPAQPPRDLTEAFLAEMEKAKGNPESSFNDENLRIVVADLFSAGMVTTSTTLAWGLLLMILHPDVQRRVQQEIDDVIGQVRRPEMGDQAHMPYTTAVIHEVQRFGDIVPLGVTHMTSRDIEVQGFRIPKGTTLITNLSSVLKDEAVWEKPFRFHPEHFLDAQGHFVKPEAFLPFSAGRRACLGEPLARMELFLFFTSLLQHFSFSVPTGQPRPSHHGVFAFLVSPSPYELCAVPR
Sequence of Calcium and integrin-binding protein 1 (Homo sapiens) (Q99828 whole entry, looked up): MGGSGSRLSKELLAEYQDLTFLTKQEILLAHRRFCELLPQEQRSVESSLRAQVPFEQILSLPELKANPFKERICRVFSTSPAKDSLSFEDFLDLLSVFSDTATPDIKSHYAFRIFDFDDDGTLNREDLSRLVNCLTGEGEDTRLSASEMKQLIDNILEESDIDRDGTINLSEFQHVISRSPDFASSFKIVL

N[C@@H](CSCCCO)C(=O)O
inactive: Potency [1] | outcome [2] | outcome [3] | outcome [4] | outcome [5] | Potency [6] | Potency [7]

N[C@H]1C(O)O[C@H](CO)[C@@H](O)[C@@H]1O (stereo not given in full)
inactive: Potency [1] | outcome [2] | outcome [3] | outcome [4] | outcome [5] | Potency [8] | Potency [6] | Potency [7]

C[C@]12CC[C@@H]3c4ccc(O)cc4CC[C@H]3[C@@H]1CC[C@@H]2OC(=O)CCC1CCCC1
inactive: Potency [1] | outcome [2] | outcome [3] | outcome [4] | outcome [5] | Potency [8] | Potency [6] | Potency [7]

O=C(O)[C@@H]1CSCN1
inactive: Potency [1] | outcome [2] | outcome [3] | outcome [4] | outcome [5] | Potency [8] | Potency [6] | Potency [7]

CC1(C)S[C@@H]2[C@H](NC(=O)Cc3ccccc3)C(=O)N2[C@H]1C(=O)O (tested in a mixture with another compound)
inactive: Potency [1] | outcome [2] | outcome [3] | outcome [4] | outcome [5] | Potency [6]

O=C(O)CC(O)C(=O)O (stereo not given)
inactive: Potency [1] | outcome [2] | outcome [3] | outcome [4] | outcome [5] | Potency [6] | Potency [7]

Cn1cc[nH]c1=S
inactive: Potency [1] | outcome [2] | outcome [3] | outcome [4] | outcome [5] | Potency [8] | Potency [6] | Potency [7]

CC12CCC(CC1)C(C)(C)O2
inactive: Potency [1] | outcome [2] | outcome [3] | outcome [4] | outcome [5] | Potency [6] | Potency [7]

CC1=C(C/C=C(\C)CCC[C@H](C)CCC[C@H](C)CCCC(C)C)C(=O)c2ccccc2C1=O
inactive: Potency [1] | outcome [2] | outcome [3] | outcome [4] | outcome [5] | Potency [6] | Potency [7]

CCCOC(=O)c1ccccc1
inactive: Potency [1] | outcome [2] | outcome [3] | outcome [4] | outcome [5] | Potency [6] | Potency [7]

N[C@@H](CSSC[C@H](N)C(=O)O)C(=O)O
inactive: activity change, negative = inhibition [1] 0.957% [at 0.727 µM] | activity change, negative = inhibition [2] -0.373% [at 0.505 µM] | activity change, negative = inhibition [3] 14.5% [at 0.575 µM] | activity change [4] -4.86% [at 0.0343 µM] | activity change, negative = inhibition [5] 1.18% [at 1.07 µM] | % pathology change, negative = correction [6] 10.2% [at 0.369 µM] | activity change, negative = inhibition [7] -1.65% [at 0.91 µM]

CCC(=O)Nc1ccc(O)cc1
inactive: Potency [1] | outcome [2] | outcome [3] | outcome [4] | outcome [5] | Potency [6] | Potency [7]

Cc1cccc(C)c1NC(=O)CN(CC(=O)O)CC(=O)O
inactive: Potency [1] | outcome [2] | outcome [3] | outcome [4] | outcome [5] | Potency [6] | Potency [7]

Cc1cc2c(cc1S(N)(=O)=O)S(=O)(=O)CCC2
inactive: Potency [1] | outcome [2] | outcome [3] | outcome [4] | outcome [5] | Potency [6] | Potency [7]

Oc1ccc(C(O)CNCCCCCCNCC(O)c2ccc(O)c(O)c2)cc1O (stereo not given)
inactive: Potency [1] | outcome [2] | outcome [3] | outcome [4] | outcome [5] | Potency [6] | Potency [7]

COC(=O)[C@H]1[C@H]2C[C@@H]3c4[nH]c5cc(OC)ccc5c4CCN3C[C@H]2C[C@@H](OC(=O)COc2ccc(OC)cc2)[C@@H]1OC
inactive: Potency [1] | outcome [2] | outcome [3] | outcome [4] | outcome [5] | Potency [6]
active: Potency [7] 9.77 µM

O=C1c2c(O)cccc2Cc2cccc(O)c21
inactive: Potency [1] | outcome [2] | outcome [3] | outcome [4] | outcome [5] | Potency [6] | Potency [7]

CC1(C)CO[C@@H](CC(=O)O)CN1
inactive: Potency [1] | outcome [2] | outcome [3] | outcome [4] | outcome [5] | Potency [6] | Potency [7]

[O-][n+]1cccc(CO)c1
inactive: Potency [1] | outcome [2] | outcome [3] | outcome [4] | outcome [5] | Potency [6] | Potency [7]

O=S(=O)(O)c1cc(I)c(O)c2ncccc12
inactive: Potency [1] | outcome [2] | outcome [3] | outcome [4] | outcome [5] | Potency [6] | Potency [7]

NCCNCCNCCNCCN
inactive: activity change, negative = inhibition [1] 0.364% [at 9.18 µM] | activity change, negative = inhibition [2] -9.15% [at 12.6 µM] | activity change, negative = inhibition [3] 12% [at 11.5 µM] | activity change [4] -4.84% [at 0.858 µM] | outcome [5] | % pathology change, negative = correction [6] 14.9% [at 9.22 µM] | activity change, negative = inhibition [7] 12.4% [at 11.5 µM]

CN1[C@@H]2CC[C@H]1CC(OC(=O)C(O)c1ccccc1)C2 (stereo not given in full)
inactive: Potency [1] | outcome [2] | outcome [3] | outcome [4] | outcome [5] | Potency [6] | Potency [7]

C[C@@H]1CN(c2c(F)c(F)c3c(=O)c(C(=O)O)cn(C4CC4)c3c2F)C[C@H](C)N1
inactive: Potency [1] | outcome [2] | outcome [3] | outcome [4] | outcome [5] | Potency [6] | Potency [7]

Nc1ccc(S(=O)(=O)Nc2ccccc2)cc1
inactive: Potency [1] | outcome [2] | outcome [3] | outcome [4] | outcome [5] | Potency [6] | Potency [7]

CC1CC(OC(=O)C(O)c2ccccc2)CC(C)(C)N1C (stereo not given)
inactive: Potency [1] | outcome [2] | outcome [3] | outcome [4] | outcome [5] | Potency [6] | Potency [7]

C[C@@H]1CCN(C(=O)[C@H](CCCN=C(N)N)NS(=O)(=O)c2cccc3c2NC[C@H](C)C3)[C@@H](C(=O)O)C1
inactive: Potency [1] | outcome [2] | outcome [3] | outcome [4] | outcome [5] | Potency [6] | Potency [7]
